Where “and” joins values, the source holds several entries; their conditions need not be identical. Equal values may be shown once.
Assays:
Format in all cases: functional
[1] = biological target: Solute carrier family 2, facilitated glucose transporter member 1 (Homo sapiens) (UniProt P11166); test: ST_JUDE_LEISH: Cytotoxicity at 2uM final concentration against transgenic Leishmania Mexicana promastigotes LmGLUT1 that are glucose transport deficient and complemented with the human glucose transporter GLUT1. Activity is measured by DNA content using SYBR green in vitro
Solute carrier family 2, facilitated glucose transporter member 1 (Homo sapiens), sequence (P11166 whole entry): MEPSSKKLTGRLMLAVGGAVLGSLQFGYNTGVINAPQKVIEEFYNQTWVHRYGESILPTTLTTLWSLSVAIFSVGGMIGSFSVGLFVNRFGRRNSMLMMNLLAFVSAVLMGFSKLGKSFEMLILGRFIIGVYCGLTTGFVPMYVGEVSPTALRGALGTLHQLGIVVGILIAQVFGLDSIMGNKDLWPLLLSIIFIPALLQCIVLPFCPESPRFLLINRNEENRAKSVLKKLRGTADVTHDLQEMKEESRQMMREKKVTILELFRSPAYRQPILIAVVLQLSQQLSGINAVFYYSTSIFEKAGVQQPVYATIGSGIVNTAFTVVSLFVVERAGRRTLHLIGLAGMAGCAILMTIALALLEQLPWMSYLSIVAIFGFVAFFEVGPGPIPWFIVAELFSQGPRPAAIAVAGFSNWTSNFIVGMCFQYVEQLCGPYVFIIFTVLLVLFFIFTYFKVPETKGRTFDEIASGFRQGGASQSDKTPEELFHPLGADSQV

[2] = biological target: Hexose transporter 1 (Plasmodium falciparum) (UniProt O97467); test: ST_JUDE_LEISH: Cytotoxicity at 2uM final concentration against transgenic Leishmania Mexicana promastigotes LmPfHT that are glucose transport deficient and complemented with the Plasmodium falciparum hexose transporter. Activity is measured by DNA content using SYBR green in vitro
[3] = biological target: Glucose transporter (Leishmania mexicana) (UniProt O61059); test: ST_JUDE_LEISH: Cytotoxicity at 2uM final concentration against transgenic Leishmania Mexicana promastigotes LmGT2 that are glucose transport deficient and complemented with the L. Mexicana glucose transporter 2. Activity is measured by DNA content using SYBR green in vitro

Row | SMILES | inhibition [1] | inhibition [2] | inhibition [3]
1 | OC(CNC1CCCCCCC1)c1ccc(Cl)c(Cl)c1 (stereo unspecified) | 1.96% | 2.06% | 2.43%
2 | COC(=O)c1ccc(CC(C)NCC(O)c2ccc(F)c(Cl)c2)cc1 (stereo unspecified) | 0.56% | 0.78% | 2.31%
3 | COc1ccc2[nH]cc(C3=CCN(CC4CC4C(=O)c4ccccc4)CC3)c2n1 (stereo unspecified) | 12.6% | 14.6% | 11.3%
4 | C/C=C1\CN2CC[C@H]1C[C@H]2[C@H](O)c1ccnc2ccc(OC)cc12 | 10% and 3.4% | 9.89% and 3.71% | 9.9% and 2.84%
5 | O=C(NC1CCC(CN2CCC(c3c[nH]c4ccccc34)CC2)CC1)c1cc(-c2ccccc2)c(C(F)(F)F)s1 (stereo unspecified) | 11.2% | 14.7% | 6.95%
6 | CC(C)N(C)C(=O)n1cnc(S(=O)(=O)C2CC3CCC2C3)n1 (stereo unspecified) | 2.26% | 1.45% | -0.84%
7 | CC[C@H]1CN2CC[C@H]1C[C@H]2C(O)c1cc(OC)nc2ccccc12 (stereo partly specified) | -0.41% | 0.13% | -0.23%
8 | CC(C)(C)c1ccc(Cn2nc(C(=O)N3CCN(C(=O)C4CCCO4)CC3)c3ccccc32)cc1 (stereo unspecified) | 0.73% | 0.1% | -3.52%
9 | CC[C@H]1CN2CC[C@H]1C[C@H]2[C@H](O)c1cc(/C=C/c2ccccc2)nc2ccc(OC)cc12 | 0.9% | -0.83% | -0.2%
10 | CCCCCCC(C)c1cc(O)c2c(c1)OC(C)(C)c1ccncc1-2 (stereo unspecified) | 1.12% | 0.89% | -1.19%
11 | N#Cc1c(Cl)cccc1Oc1ccc(S(=O)(=O)N2CCC(CN3CCC(c4c[nH]c5ccccc45)CC3)CC2)cc1 | 1.64% | -0.14% | -0.73%
12 | COCC(=O)N(Cc1ccccc1-c1cccc(CNCCc2ccccc2)c1)C1CCN(Cc2ccccc2)CC1 | 0.81% | 0.92% | 3.9%

From ChEMBL document CHEMBL3433997, “St. Jude Leishmania screening dataset” (2016)
